# Experimental data published in PubChem BioAssay (NCATS).
# “And” between values parts separate entries of the source, which are not always exact repeats. Equal values may be shown once. Results filed as inconclusive are left out. Some structures have more than one record in an assay (separate samples or runs), and their calls can disagree. The source made the active and inactive calls. Unless noted, calls come from the whole dose curve.
# Legend:
# [1] = target: Androgen receptor (Homo sapiens) (UniProt P10275); assay: qHTS assay for small molecule agonists of androgen receptor signaling (AID 588515; active = well fitted curve in the direction sought with a large enough effect in the signal ratio, with a control signal flat; the % refers to the signal ratio; note: % is set by controls: 0 for no effect and ±100 for the full control effect); details: AR-UAS-bla HEK293, beta-lactamase ratio, agonist 16 h; stronger effect = higher value
# Androgen receptor (Homo sapiens), sequence (P10275 whole entry, looked up): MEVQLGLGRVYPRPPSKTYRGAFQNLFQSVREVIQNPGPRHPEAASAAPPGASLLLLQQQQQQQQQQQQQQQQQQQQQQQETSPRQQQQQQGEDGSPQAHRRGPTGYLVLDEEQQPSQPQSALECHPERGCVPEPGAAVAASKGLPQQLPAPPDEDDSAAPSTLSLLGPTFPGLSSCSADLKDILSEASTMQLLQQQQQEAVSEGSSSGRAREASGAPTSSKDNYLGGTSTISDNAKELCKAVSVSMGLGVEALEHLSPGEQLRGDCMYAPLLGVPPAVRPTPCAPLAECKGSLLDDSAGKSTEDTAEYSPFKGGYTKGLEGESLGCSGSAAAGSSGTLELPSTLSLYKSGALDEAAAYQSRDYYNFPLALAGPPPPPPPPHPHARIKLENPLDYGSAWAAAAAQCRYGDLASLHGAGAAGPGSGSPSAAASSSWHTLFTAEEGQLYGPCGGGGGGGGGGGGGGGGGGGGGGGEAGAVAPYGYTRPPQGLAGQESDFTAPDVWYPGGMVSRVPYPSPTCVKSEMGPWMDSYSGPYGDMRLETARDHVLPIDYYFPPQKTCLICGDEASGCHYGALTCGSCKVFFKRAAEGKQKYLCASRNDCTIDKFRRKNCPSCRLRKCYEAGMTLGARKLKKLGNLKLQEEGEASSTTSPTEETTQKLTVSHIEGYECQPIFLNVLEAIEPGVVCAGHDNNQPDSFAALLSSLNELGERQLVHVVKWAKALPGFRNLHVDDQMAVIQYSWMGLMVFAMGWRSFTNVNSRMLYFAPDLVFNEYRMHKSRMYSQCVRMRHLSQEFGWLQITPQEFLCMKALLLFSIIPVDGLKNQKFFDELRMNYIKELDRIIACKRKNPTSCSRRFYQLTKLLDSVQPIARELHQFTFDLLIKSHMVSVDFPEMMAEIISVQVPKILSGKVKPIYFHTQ
# In short: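 EC50 and efficacy came from Hill fits of titrations (up to 92 uM) normalized to 30 nM R1881 as 100% and DMSO as 0%. Compound exposure was 16 h at 37 C on AR-UAS-bla HEK293 cells, with a 405/460/530 nm CCF4 fluorescence read.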
# [2] = target: Androgen receptor (Homo sapiens) (UniProt P10275); assay: qHTS assay for small molecule antagonists of androgen receptor signaling (AID 588516; active = well fitted curve in the direction sought with a large enough effect in the signal ratio, with a control signal flat, not every such curve was filed as active; the % refers to the signal ratio; note: potency is the fitted concentration of half-maximal effect)
# In short: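 Antagonist mode: inhibition of R1881-stimulated (10 nM final) bla reporter in GeneBLAzer AR HEK 293 cells, 16 h at 37C, compounds titrated. IC50 and efficacy from Hill-equation fits of 405/460–530 nm FRET ratios.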
# [3] = target: Bile acid receptor (Homo sapiens) (UniProt Q96RI1); assay: qHTS assay for small molecule antagonists of farnesoid X receptor signaling (AID 588526); note: % is set by controls: 0 for no effect and ±100 for the full control effect
# Bile acid receptor (Homo sapiens), sequence (Q96RI1 whole entry, looked up): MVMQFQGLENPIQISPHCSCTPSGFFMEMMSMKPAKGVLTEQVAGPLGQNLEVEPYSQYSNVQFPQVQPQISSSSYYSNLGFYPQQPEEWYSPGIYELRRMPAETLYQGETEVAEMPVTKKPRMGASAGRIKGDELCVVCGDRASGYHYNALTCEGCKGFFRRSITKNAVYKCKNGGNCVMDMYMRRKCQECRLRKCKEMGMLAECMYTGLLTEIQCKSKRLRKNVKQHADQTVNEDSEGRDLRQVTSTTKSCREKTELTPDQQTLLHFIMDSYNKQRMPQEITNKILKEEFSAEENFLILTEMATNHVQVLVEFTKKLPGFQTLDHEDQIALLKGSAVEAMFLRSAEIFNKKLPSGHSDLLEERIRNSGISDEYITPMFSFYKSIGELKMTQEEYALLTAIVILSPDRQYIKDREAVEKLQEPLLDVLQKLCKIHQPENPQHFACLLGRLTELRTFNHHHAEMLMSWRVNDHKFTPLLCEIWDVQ
# In short: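 Beta-lactamase reporter antagonist mode: HEK293T FXR-UAS-bla cells, titrated compound, CDCA stimulation, 16 h 37 C, CCF4 dye 2 h RT. Data normalized to CDCA 50 uM and DMSO; Hill-fit IC50.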
# [4] = target: Bile acid receptor (Homo sapiens) (UniProt Q96RI1); assay: qHTS assay for small molecule agonists of farnesoid X receptor signaling (AID 588527); details: HEK293T FXR-UAS-bla, beta-lactamase ratio, 16 h; stronger effect = higher value;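 note: 0% = vehicle basal and 100% = reference agonist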
# In short: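 FXR-UAS-bla HEK293T, 10% dialyzed FBS; cpds up to 92 uM titration, 16 h 37 C; CCF4 dye 2 h RT; fluorescence. Normalized to chenodeoxycholic acid 100 uM (100%) and DMSO (0%); Hill fit gives EC50, efficacy.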
# [5] = target: Peroxisome proliferator-activated receptor delta (Homo sapiens) (UniProt Q03181); assay: qHTS assay for small molecule agonists of peroxisome proliferator-activated receptor delta signaling (AID 588534);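 note: 0% = DMSO basal wells and 100% = positive control agonist at 10 µM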
# Peroxisome proliferator-activated receptor delta (Homo sapiens), sequence (Q03181 whole entry, looked up): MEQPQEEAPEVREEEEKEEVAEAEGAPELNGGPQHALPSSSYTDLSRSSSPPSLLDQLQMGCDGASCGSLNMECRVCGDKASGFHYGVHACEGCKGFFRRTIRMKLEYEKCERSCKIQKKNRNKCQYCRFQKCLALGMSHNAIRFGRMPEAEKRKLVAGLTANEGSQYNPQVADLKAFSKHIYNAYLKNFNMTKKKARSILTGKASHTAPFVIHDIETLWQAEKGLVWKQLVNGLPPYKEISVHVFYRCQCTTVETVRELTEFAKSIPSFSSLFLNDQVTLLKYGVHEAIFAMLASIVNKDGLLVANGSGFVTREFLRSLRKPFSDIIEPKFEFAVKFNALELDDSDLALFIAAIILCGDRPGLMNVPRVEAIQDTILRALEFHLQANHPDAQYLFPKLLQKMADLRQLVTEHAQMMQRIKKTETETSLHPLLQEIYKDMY
# In short: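 Fluorescence from CCF4 substrate cleavage by beta-lactamase reporter, read 2 hrs at RT, measured agonist activity. Compounds were tested with 18 hrs exposure at 37 C. Concentration-response data fitted to Hill equation.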
# [6] = qHTS assay for small molecule antagonists of peroxisome proliferator-activated receptor delta signaling (AID 588535; active = well fitted inhibition curve with a large enough effect in the signal ratio, with a control signal flat, not every such curve was filed as active; the % refers to the signal ratio;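 for max response: cells co-treated with a PPAR-delta agonist as stimulator during compound exposure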); details: HEK293T PPARd-UAS-bla, beta-lactamase FRET ratio, 18 h; 460 nm channel
# In short: (§1)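 HEK293T PPAR-delta-UAS-bla cells, 4000/well, 2% charcoal/dextran FBS; 5 h 37 C; cpd titration; 18 h 37 C; CCF4 2 h RT; FI 460/530 nm; Hill fit → IC50, efficacy.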
# [7] = target: Peroxisome proliferator-activated receptor delta (Homo sapiens) (UniProt Q03181); assay: as above
# In short: as §1
# [8] = target: Peroxisome proliferator-activated receptor gamma (Homo sapiens) (UniProt P37231); assay: qHTS assay for small molecule agonists of peroxisome proliferator-activated receptor gamma signaling (AID 588536; active = well fitted curve in the direction sought with a large enough effect in the signal ratio, with a control signal flat, not every such curve was filed as active; the % refers to the signal ratio;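 note: 0% = DMSO basal wells and 100% = rosiglitazone at 2 µM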)
# Peroxisome proliferator-activated receptor gamma (Homo sapiens), sequence (P37231 whole entry, looked up): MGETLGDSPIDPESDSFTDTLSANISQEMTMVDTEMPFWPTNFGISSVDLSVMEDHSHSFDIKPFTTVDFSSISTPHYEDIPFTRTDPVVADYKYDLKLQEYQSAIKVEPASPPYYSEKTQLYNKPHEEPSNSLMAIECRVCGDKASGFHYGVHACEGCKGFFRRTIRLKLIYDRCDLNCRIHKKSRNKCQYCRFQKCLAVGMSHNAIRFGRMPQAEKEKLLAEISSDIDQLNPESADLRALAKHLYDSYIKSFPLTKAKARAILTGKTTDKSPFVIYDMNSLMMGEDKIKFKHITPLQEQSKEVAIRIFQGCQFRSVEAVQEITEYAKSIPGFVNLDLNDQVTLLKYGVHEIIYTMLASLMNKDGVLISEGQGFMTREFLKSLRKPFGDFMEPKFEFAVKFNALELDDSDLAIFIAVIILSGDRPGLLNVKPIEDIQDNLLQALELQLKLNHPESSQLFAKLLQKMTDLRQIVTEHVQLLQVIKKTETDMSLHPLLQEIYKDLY
# In short: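 PPAR-gamma-UAS-bla HEK293 cells in medium with 1% charcoal/dextran-treated FBS were exposed to compounds for 16 h at 37 C. Beta-lactamase activity was read with CCF4 substrate (405 nm excitation, 460/530 nm emission).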
# [9] = target: Peroxisome proliferator-activated receptor gamma (Homo sapiens) (UniProt P37231); assay: qHTS assay for small molecule antagonists of peroxisome proliferator-activated receptor gamma signaling (AID 588537; active = well fitted inhibition curve with a large enough effect in the signal ratio, with a control signal flat, not every such curve was filed as active; the % refers to the signal ratio;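 note: reporter cells co-stimulated with 50 nM rosiglitazone agonist during compound treatment; % of control where 0% means no effect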)
# In short: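 Antagonist mode, beta-lactamase reporter in HEK293; charcoal/dextran FBS 1%; 3000 cells/well, 37 C 6-6.5 h; cpd titration + rosiglitazone 50 nM final, 16 h 37 C; CCF4, 2 h RT; 460/530 nm; Hill fit → IC50, efficacy.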
# [10] = target: Vitamin D3 receptor (Homo sapiens) (UniProt P11473); assay: qHTS assay for small molecule antagonists of vitamin D receptor signaling (AID 588541);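 note: receptor activated by calcitriol during compound treatment; % is set by controls: 0 for no effect and ±100 for the full control effect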
# Vitamin D3 receptor (Homo sapiens), sequence (P11473 whole entry, looked up): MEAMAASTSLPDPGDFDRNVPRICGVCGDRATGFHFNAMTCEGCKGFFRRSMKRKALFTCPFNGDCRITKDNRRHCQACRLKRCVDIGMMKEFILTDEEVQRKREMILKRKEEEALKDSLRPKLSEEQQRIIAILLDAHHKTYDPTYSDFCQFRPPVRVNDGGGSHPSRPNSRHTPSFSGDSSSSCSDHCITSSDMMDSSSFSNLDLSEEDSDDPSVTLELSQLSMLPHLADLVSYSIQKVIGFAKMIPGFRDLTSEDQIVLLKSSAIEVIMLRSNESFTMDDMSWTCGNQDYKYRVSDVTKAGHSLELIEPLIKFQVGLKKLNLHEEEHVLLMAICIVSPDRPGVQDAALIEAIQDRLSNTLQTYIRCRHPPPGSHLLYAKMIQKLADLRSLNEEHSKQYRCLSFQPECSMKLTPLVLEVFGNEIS
# In short: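 Antagonist-mode beta-lactamase reporter assay: HEK293T VDR-UAS-bla cells were exposed to titrated compound alongside 1-alpha,25-dihydroxyvitamin D3 at 3 nM final for 16 h. Values were normalized to the 50 nM agonist control and DMSO basal, with IC50 and efficacy from Hill equation fits.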
# [11] = target: Vitamin D3 receptor (Homo sapiens) (UniProt P11473); assay: qHTS assay for small molecule agonists of vitamin D receptor signaling (AID 588543);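 note: 0% = DMSO basal and 100% = reference agonist control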
# In short: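 Agonist-mode beta-lactamase reporter: HEK293T VDR-UAS-bla cells in charcoal-stripped 2% FBS, compound series 16 h 37 C, CCF4 2 h RT. EC50 from Hill fit, scaled against DMSO and 50 nM calcitriol control.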
# [12] = target: Thyroid hormone receptor beta (Homo sapiens) (UniProt P10828); assay: qHTS assay for small molecule agonists of thyroid hormone receptor beta signaling (AID 588545)
# Thyroid hormone receptor beta (Homo sapiens), sequence (P10828 whole entry, looked up): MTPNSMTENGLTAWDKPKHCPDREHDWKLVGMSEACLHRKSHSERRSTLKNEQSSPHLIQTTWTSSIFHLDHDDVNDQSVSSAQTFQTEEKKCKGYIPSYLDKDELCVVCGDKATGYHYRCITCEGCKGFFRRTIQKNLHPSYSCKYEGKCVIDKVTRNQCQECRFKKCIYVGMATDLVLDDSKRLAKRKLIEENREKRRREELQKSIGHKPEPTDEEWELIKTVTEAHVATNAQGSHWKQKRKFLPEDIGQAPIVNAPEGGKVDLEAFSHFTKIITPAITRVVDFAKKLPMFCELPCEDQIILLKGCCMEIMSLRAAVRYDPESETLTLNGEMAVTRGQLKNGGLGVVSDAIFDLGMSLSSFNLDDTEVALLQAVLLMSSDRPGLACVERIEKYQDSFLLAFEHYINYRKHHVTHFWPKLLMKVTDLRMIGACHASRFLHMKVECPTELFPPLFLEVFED
# In short: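 In this cell-based screen, titrated compounds act on HEK 293 cells held in medium with 2% charcoal/dextran FBS, NEAA and pyruvate for 18 hrs at 37 C. Responses are expressed relative to T3 (10 nM) as 100% and basal DMSO as 0%.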
# [13] = qHTS assay for small molecule antagonists of retinoid X receptor alpha signaling (AID 588546; active = well fitted inhibition curve with a large enough effect in the signal ratio, with a control signal flat, not every such curve was filed as active; the % refers to the signal ratio;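 note: cells stimulated with 9-cis-retinoic acid as agonist; % is set by controls: 0 for no effect and ±100 for the full control effect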); details: HEK293T RXRa-UAS-bla, beta-lactamase ratio, antagonist mode; measured here: W530 green channel, cytotoxicity proxy
# In short: (§2)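 Beta-lactamase reporter inhibition, read as CCF4 fluorescence ratio (ex 405, em 460/530 nm) after 2 h at RT. HEK293T UAS-bla cells, 2500/well, were stimulated with 9-cis-RA at 500 or 100 nM final alongside test compound for 18 h at 37 C.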
# [14] = target: Retinoic acid receptor RXR-alpha (Homo sapiens) (UniProt P19793); assay: as above; details: HEK293T RXRa-UAS-bla, beta-lactamase ratio, antagonist mode
# Retinoic acid receptor RXR-alpha (Homo sapiens), sequence (P19793 whole entry, looked up): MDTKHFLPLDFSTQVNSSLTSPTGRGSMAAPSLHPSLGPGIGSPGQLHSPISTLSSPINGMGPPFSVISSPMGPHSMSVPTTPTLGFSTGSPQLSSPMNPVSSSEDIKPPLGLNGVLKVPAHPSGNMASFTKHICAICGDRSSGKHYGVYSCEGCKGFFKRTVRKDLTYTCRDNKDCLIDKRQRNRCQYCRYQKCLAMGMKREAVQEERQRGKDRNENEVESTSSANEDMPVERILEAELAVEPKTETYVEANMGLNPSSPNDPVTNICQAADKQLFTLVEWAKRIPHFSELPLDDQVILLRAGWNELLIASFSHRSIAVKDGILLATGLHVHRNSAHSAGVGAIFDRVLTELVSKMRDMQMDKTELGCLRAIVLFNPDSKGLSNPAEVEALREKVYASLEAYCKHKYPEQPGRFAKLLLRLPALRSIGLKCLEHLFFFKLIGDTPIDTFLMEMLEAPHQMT
# In short: as §2
# [15] = target: Thyroid hormone receptor beta (Homo sapiens) (UniProt P10828); assay: qHTS assay for small molecule antagonists of thyroid hormone receptor beta signaling (AID 588547; active = well fitted inhibition curve with a large enough effect in the signal ratio, with a control signal flat, not every such curve was filed as active; the % refers to the signal ratio); details: TR-UAS-bla HEK293, beta-lactamase ratio, antagonist mode, 18 h
# In short: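 Inhibition of T3-driven (0.4nM final) beta-lactamase reporter activity was measured over 0.59 nM to 92 uM compound after 18 h at 37 C. The cells were GripTite HEK293 TR-UAS-bla in charcoal/dextran-stripped serum, with CCF4 ratio read-out and IC50 from Hill fits.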
# [16] = qHTS assay for small molecule agonists of the antioxidant response element (ARE) signaling pathway (AID 651741; active = well fitted activation curve with a large enough effect in the signal ratio; the % refers to the signal ratio; note: potency is the fitted concentration of half-maximal effect)
# In short: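 Quantitative HTS in HepG2 cells stably expressing an ARE-beta-lactamase reporter; 16 h compound exposure at 37 C, followed by 2 h room-temperature incubation with LiveBLAzer B/G FRET substrate and fluorescence measurement.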
# [17] = qHTS assay for small molecule activators of the p53 signaling pathway (AID 651743; active = well fitted activation curve with a large enough effect in the signal ratio, not every such curve was filed as active; the % refers to the signal ratio; note: % of control where 0% means no effect); details: HCT-116 p53RE-bla, beta-lactamase FRET ratio, 16 h; activation: stronger effect = higher value
# In short: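 Read-out is fluorescence intensity from the LiveBLAzer B/G FRET substrate, added for 2 hours at room temperature after HCT-116 p53RE-bla cells had been incubated with compounds for 16 hours at 37 C.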
# [18] = qHTS assay for small molecule activators of the nuclear factor-kappa B (NF-kB) signaling pathway (AID 651749; active = well fitted activation curve with a large enough effect in the signal ratio; the % refers to the signal ratio; note: % of control where 0% means no effect); details: NF-kB-bla ME-180 cells, beta-lactamase FRET ratio, 16 h; activation: stronger effect = higher value
# In short: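 Readout: beta-lactamase reporter driven by an NF-kB response element, detected fluorescently as loss of FRET. Cells were the ME-180 line, treated 16 hr at 37C with pin-transferred compound.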
# [19] = qHTS assay for environmental chemicals that activate the Aryl hydrocarbon Receptor (AhR) signaling pathway (AID 651777; active = well fitted curve in the direction sought with a large enough effect; an effect the other way counts as inactive or inconclusive; note: % of control where 0% means no effect; nearly all actives have a fitted effect of over 15% in size); details: 1A2-DRE human hepatoma cells, luciferase, 24 h; activation: stronger effect = higher value
# In short: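 AhR activation is scored as a rise in luciferase from a stable DRE–CYP1A2 promoter construct in human hepatoma cells. Treatment lasts 24 hr at 37 C; detection uses One-Glo after 30 min at room temperature.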
# [20] = target: Peroxisome proliferator-activated receptor alpha (Homo sapiens) (UniProt Q07869); assay: qHTS assay for small molecule agonists of the peroxisome proliferator-activated receptor alpha (PPARalpha) signaling pathway (AID 651778; active = well fitted curve in the direction sought with a large enough effect; an effect the other way counts as inactive or inconclusive; note: % of control where 0% means no effect); details: PathHunter PPARalpha complementation, chemiluminescence, 6 h; stronger effect = higher value
# Peroxisome proliferator-activated receptor alpha (Homo sapiens), sequence (Q07869 whole entry, looked up): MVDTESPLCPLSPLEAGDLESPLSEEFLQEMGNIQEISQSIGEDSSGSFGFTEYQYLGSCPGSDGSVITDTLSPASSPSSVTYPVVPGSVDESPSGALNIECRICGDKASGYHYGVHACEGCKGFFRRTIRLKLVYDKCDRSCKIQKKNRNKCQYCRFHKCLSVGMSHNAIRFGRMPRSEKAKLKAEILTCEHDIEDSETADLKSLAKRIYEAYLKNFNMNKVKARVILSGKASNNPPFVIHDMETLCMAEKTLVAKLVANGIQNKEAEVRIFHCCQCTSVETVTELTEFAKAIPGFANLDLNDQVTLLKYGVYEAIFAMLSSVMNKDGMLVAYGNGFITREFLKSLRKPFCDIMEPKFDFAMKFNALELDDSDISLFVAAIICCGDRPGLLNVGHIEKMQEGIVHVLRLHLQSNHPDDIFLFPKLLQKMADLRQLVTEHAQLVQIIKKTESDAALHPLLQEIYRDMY
# In short: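 Chemiluminescence from complemented enzyme reported PPARalpha activation in cells after 6 hr of compound treatment at 37 C. The detection reagent was incubated for 60 min at room temperature, and compounds were scored as agonists.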
# [21] = qHTS assay for small molecule agonists of the antioxidant response element (ARE) signaling pathway measured by Nrf2-dependant transcriptional activity - cell viability counter screen (AID 720653; active = well fitted curve in the direction sought with a large enough effect in the repeat runs; an effect the other way counts as inactive or inconclusive; note: % is set by controls: 0 for no effect and ±100 for the full control effect); details: ARE-bla HepG2 viability, CellTiter-Glo ATP luminescence, 16 h; stronger effect = lower value
# In short: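 Cytotoxicity counter screen: intracellular ATP quantified by CellTiter-Glo luminescence in the same ARE-bla HepG2 plates, after 16 h compound exposure and a 2 h beta-lactamase substrate step.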
# [22] = qHTS assay for cell viability of HEK293 cells (AID 743288; active = well fitted curve in the direction sought with a large enough effect; an effect the other way counts as inactive or inconclusive; note: % is set by controls: 0 for no effect and ±100 for the full control effect; nearly all actives have a fitted effect of over 50% in size); details: ATP luminescence (CellTiter-Glo), 18 h; max response: stronger effect = lower value
# In short: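 Total intracellular ATP, measured with a luciferase-coupled reagent, indicates the number of viable HEK293 cells. Exposure to test chemicals lasts 18 h at 37 C in 1,536-well format at 2,000 cells/well.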
# [23] = qHTS assay for cell viability of the p53RE-bla HCT-116 cell line (AID 743292; active = well fitted curve in the direction sought with a large enough effect; an effect the other way counts as inactive or inconclusive; note: % is set by controls: 0 for no effect and ±100 for the full control effect; nearly all actives have a fitted effect of over 55% in size)
# In short: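 Quantitative high-throughput format: compounds in DMSO were pinned onto p53RE-bla HCT-116 cells (4,000/well) and incubated 16 h at 37 C. Total intracellular ATP, read by CellTiter-Glo luminescence, reflects viable cell number.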
# [24] = Primary qHTS for Huh7 cytotoxicity: counterscreen for inhibitors of MERS-S pseudotyped particle cell entry (AID 1479147); details: outcome: dose series up to 57.1 µM unless noted
# [25] = Primary qHTS for inhibitors of MERS-S pseudo-typed particle cell entry (AID 1479149); details: outcome: dose series up to 57.1 µM unless noted; note: nearly all actives have a fitted effect of over 60% in size
# [26] = Primary qHTS for Vero E6 cytotoxicity: counterscreen for inhibitors of SARS-S pseudo-typed particle cell entry (AID 1479150); details: outcome: dose series up to 57.1 µM unless noted
# [27] = Cytotoxicity counterscreen for inhibitors of SARS-CoV-2 cell entry (AID 1645845); details: outcome: dose series up to 57.1 µM unless noted; note: nearly all actives have a fitted effect of over 50% in size
# In short: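 48 h compound treatment (after 1 h preincubation), HEK293-ACE2 cells, 37 C/5% CO2; ATP luminescence endpoint; normalized to cell wells and media blanks.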
# [28] = Primary qHTS to identify inhibitors of SARS-CoV-2 cell entry (AID 1645846); details: SARS-CoV-2 pseudovirus cell entry assay, luminescence; activity change, negative = inhibition: at 57.1 µM (top of the series) unless noted; note: nearly all actives have a fitted effect of over 45% in size
# In short: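 Entry measured by luciferase signal 48 h after adding SARS-CoV-2-S pseudotyped MLV particles to HEK293-ACE2 cells preincubated 1 h with compounds. Normalisation: bald particles and spike particles.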
# [29] = target: Phospholipid hydroperoxide glutathione peroxidase GPX4 (Homo sapiens) (UniProt P36969); assay: Primary qHTS Assay for Inhibitors of Recombinant Selenoprotein Glutathione Peroxidase 4 (GPX4) (AID 1845192; active = well fitted curve in the direction sought with a large enough effect; an effect the other way counts as inactive or inconclusive; note: % is set by controls: 0 for no effect and ±100 for the full control effect; nearly all actives have a fitted effect of over 65% in size)
# Phospholipid hydroperoxide glutathione peroxidase GPX4 (Homo sapiens), sequence (P36969 whole entry, looked up): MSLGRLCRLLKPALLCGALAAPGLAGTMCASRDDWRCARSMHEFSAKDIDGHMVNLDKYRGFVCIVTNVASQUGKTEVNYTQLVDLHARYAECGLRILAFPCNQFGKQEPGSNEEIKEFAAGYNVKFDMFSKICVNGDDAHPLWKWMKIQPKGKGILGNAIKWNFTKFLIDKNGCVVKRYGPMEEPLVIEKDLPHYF
# In short: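 NADPH consumption, followed by fluorescence at 340/450 nm between 0 and 15 min, reports GPX4 activity via coupled glutathione reductase (100 nM). Enzyme 200 nM was pre-exposed to compound 30 min; 0.5 mM cumene hydroperoxide and 1 mM GSH served as substrates.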
compound,measurement,setting,value
CC(COc1ccc(Oc2ccccc2)cc1)Oc1ccccn1 (centres undefined),activation,[1],-2.33% (inactive)
same,Potency,[2],inactive and 39.8 µM (active)
same,outcome,[3],inactive
same,activation,[4],0.631% (inactive) and 1.01% (inactive)
same,outcome,[5],inactive
same,max response,[6],11.7% and -13.8%
same,Potency,[7],inactive
same,outcome,[8],inactive
same,Potency,[9],inactive
same,outcome,[10],inactive
same,outcome,[11],inactive
same,outcome,[12],inactive
same,max response,[13],-19.9% and -8.14%
same,max response,[14],-8.09% (inactive) and -10.1% (inactive)
same,activity change % (negative = inhibition),[15],4.1% (inactive) and -8.02% (inactive)
same,Potency,[16],48.6 µM (active) and 27.3 µM (active)
same,activation,[17],-3.04% (inactive) and -2.31% (inactive)
same,activation,[18],-1.12% (inactive) and 0.467% (inactive)
same,activation,[19],13% (inactive)
same,max response,[20],-1.27% (inactive) and -0.944% (inactive)
same,max response,[21],2.4% (inactive) and -4.17% (inactive)
same,max response,[22],-1.69% (inactive) and -16.3% (inactive)
same,Potency,[23],inactive
same,Potency,[24],inactive
same,Potency,[25],inactive
same,Potency,[26],inactive
same,Potency,[27],inactive
same,"activity change, negative = inhibition",[28],-5.43%
same,Potency,[29],inactive
